{"source": "PubChem BioAssay (NCATS)", "note": "Inconclusive results are not listed. Values without a mark were called inactive. Calls of active or inactive are those of the source. The call rests on the fitted dose curve; in most records, active means well fitted inhibition curve with a large enough effect; inconclusive means small, poorly fitted or top-dose-only effect; inactive means flat fitted curve, though single readings scatter. Where a SMILES comes first, the peptide text is derived from it. The star is where a group is joined. PhAc = O=C(Cc1ccccc1)*"}
{"assay": "P-glycoprotein substrates identified in KB-8-5-11 adenocarcinoma cell line, qHTS therapeutic library screen (AID 1346987); further: nearly all actives have a fitted effect of over 65% in size; on activity change, negative = cytotoxicity: on the % scale 0 is the no-effect control and ±100 the full control effect", "settings": "KB-8-5-11 (P-gp overexpressing) viability, CellTiter-Glo, 72 h; series mostly up to 44.5 µM; activity change, negative = cytotoxicity: at the top concentration", "how_it_was_run": "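Human cervical adenocarcinoma KB-8-5-11 cells, selected in colchicine to over-express P-gp and assayed without it, were exposed for 72 h to titrated compounds. An ATP-based luminescent viability signal gave AC50.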"}
{"smiles": "COC(=O)C1C(c2ccc(O)cc2)C(C(=O)O)C1c1ccc(O)cc1", "note": "(stereo not drawn)", "activity change, negative = cytotoxicity": "5.48%"}
{"smiles": "CC/C=C\\CC1C(CC(=O)O)CCC1OC1OC(CO)C(O)C(O)C1O", "note": "(stereo not drawn)", "outcome": "inactive"}
{"smiles": "CN(C)CCC[C@]1(c2ccc(F)cc2)OCc2cc(C#N)ccc21", "activity change, negative = cytotoxicity": "-3.17%"}
{"smiles": "CCOC(=O)CNC(=O)[C@@H]1CCCN1C(=O)Cc1ccccc1", "note": "(PhAc-Pro-Gly-OEt)", "activity change, negative = cytotoxicity": "-7.85%"}
{"smiles": "C/C(=C\\C(=O)C[C@@]12C(=O)O[C@]3(C)CC[C@H]1C[C@H]23)C(N)=O", "outcome": "inactive"}
{"smiles": "CC1=C2C3OC(=O)C(C)C3(O)CCC2(C)CCC1", "note": "(stereo not drawn)", "activity change, negative = cytotoxicity": "7.82%"}
{"smiles": "CC1(C)CC[C@]2(C(=O)O)CC[C@]3(C)C(=CCC4[C@@]5(C)CC[C@H](O)C(C)(C)C5CC[C@]43C)C2C1", "note": "(stereo partly drawn)", "activity change, negative = cytotoxicity": "-1.94% [at 17.3 µM]"}
{"smiles": "COC(=O)C(CC1(O)c2ccccc2N2C(=O)C(C)(C)N(O)C21)n1cnc2ccccc2c1=O", "note": "(stereo not drawn)", "outcome": "inactive [at 17.3 µM]"}
